# In PubChem BioAssay (Tox21):
# Inconclusive results are not listed. Where a structure was tested more than once in an assay, its records may differ in their call. The source made the active and inactive calls. Calls come from the whole dose curve; as a rule, active = well fitted curve in the direction sought with a large enough effect in the repeat runs; inconclusive = weak or mixed curves; inactive = no such curve, though single readings can be large; an effect the other way counts as inactive or inconclusive.
# What was measured:
# [1] = Caspase-3/7 induction in HepG2 cells by small molecules, qHTS assay (AID 1346978); note: nearly all actives have a fitted effect of over 15% in size; note: potency is the fitted concentration of half-maximal effect
# Outline: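 Wild-type HepG2 cells (2,000/well) were settled 5 h at 37 C, 5% CO2, then exposed to compounds in DMSO for 17 h. Caspase-3/7 activity was read by luminescence 30 min after adding Caspase-Glo 3/7 reagent at room temperature.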
# [2] = Caspase-3/7 induction in CHO-K1 cells by small molecules, qHTS cell viability counter screen (AID 1346979); note: nearly all actives have a fitted effect of over 35% in size; note: potency is the fitted concentration of half-maximal effect
# Outline: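 In the same wells as the caspase read, viability of compound-treated wild-type CHO-K1 cells was assessed using CellTiter-Fluor, added after 16hr at 37C and measured by fluorescence following 1hr further incubation.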
# [3] = Caspase-3/7 induction in CHO-K1 cells by small molecules, qHTS assay (AID 1346980); note: nearly all actives have a fitted effect of over 15% in size; note: potency is the fitted concentration of half-maximal effect
# Outline: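 Wild-type cells were seeded at 1,500 per well and settled 5 hr at 37 C, 5% CO2, then exposed to DMSO-dissolved compounds for 17 hr. Caspase-Glo 3/7 reagent was added, and luminescence was read after 30min at room temperature.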
# [4] = Caspase-3/7 induction in HepG2 cells by small molecules, qHTS cell viability counter screen (AID 1346981); note: nearly all actives have a fitted effect of over 30% in size; note: potency is the fitted concentration of half-maximal effect
# Outline: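 Viability determined by CellTiter-Fluor fluorescence in HepG2 wells also used for the luminescent Caspase-Glo 3/7 read. Compounds were present for 16 hr at 37 C, 5% CO2 before reagent addition.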
# [5] = Human pregnane X receptor (PXR) small molecule agonists, qHTS cell viability counter screen (AID 1346977); note: nearly all actives have a fitted effect of over 50% in size; note: potency is the fitted concentration of half-maximal effect
# Outline: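 Measures live-cell protease fluorescence (CellTiter-Fluor) in PXR-Luc HepG2 cells treated 24hr with compounds at 37C. Cells had 5hr to attach before pin transfer of DMSO solutions.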
# [6] = molecular target: Nuclear receptor subfamily 1 group I member 2 (Homo sapiens) (UniProt O75469); assay: Human pregnane X receptor (PXR) small molecule agonists, qHTS assay (AID 1346982); note: nearly all actives have a fitted effect of over 35% in size; note: potency is the fitted concentration of half-maximal effect
# Outline: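 Compound-induced hPXR transactivation of a CYP3A4 luciferase reporter was scored in HepG2 PXR-Luc cells over 24 hr at 37 C, 5% CO2, by luminescence.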
# [7] = molecular target: Cytochrome P450 2D6 (Homo sapiens) (UniProt P10635); assay: Cytochrome P450 Family 2 Subfamily D Member 6 (CYP2D6) small molecule antagonists: luciferase reporter qHTS assay (AID 1671196); note: nearly all actives have a fitted effect of over 50% in size; note: potency is the fitted concentration of half-maximal effect; for activity change, negative = inhibition: series mostly up to about 120 µM
# Outline: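 Each well received CYP2D6 with its proluciferin substrate and chemical, sat 10 min, then got NADPH regeneration solution for 1 h at room temperature. Luminescence in RLU served as the activity measure.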
# [8] = molecular target: Nuclear receptor subfamily 1 group I member 2 (Rattus norvegicus) (UniProt Q9R1A7); assay: Rat pregnane X receptor (rPXR) activation by small molecules, qHTS assay (AID 1346983); settings: rPXR luciferase reporter cells, One-Glo luminescence, 24 h; max activation: stronger effect = higher value; note: nearly all actives have a fitted effect of over 20% in size
# Outline: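 Cell-based rPXR luciferase reporter assay, 2,000 cells per well, rested 5hr at 37 C before compound addition in DMSO, then 24 hr at 37 C. One-Glo reagent was added and luminescence read after 30 min at room temperature.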
# [9] = molecular target: Nuclear receptor subfamily 1 group I member 2 (Homo sapiens) (UniProt O75469); assay: CYP3A4 induction through human pregnane X receptor (PXR) by small molecules, qHTS assay (AID 1346984); note: nearly all actives have a fitted effect of over 40% in size
# Outline: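 Readings come from a luciferase reporter: DPX-2 cells, which are HepG2 cotransfected with PXR and a CYP3A4-promoter construct, were exposed to test compounds for 24 h at 37C before One-Glo detection.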
# [10] = molecular target: Nuclear receptor subfamily 1 group I member 2 (Homo sapiens) (UniProt O75469); assay: Human pregnane X receptor (PXR) activation by small molecules, qHTS assay (AID 1346985); note: nearly all actives have a fitted effect of over 40% in size; note: potency is the fitted concentration of half-maximal effect
# Outline: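 DPX-2 cells (HepG2 co-transfected with a PXR response element and a CYP3A4-promoter luciferase construct) were seeded at 2,000 per well, rested 5 hr at 37C, then exposed to DMSO-dissolved compounds for 24 hr. Activation was read as luciferase luminescence.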
# % is set by controls: 0 for no effect and ±100 for the full control effect.
# Cytochrome P450 2D6 (Homo sapiens), sequence (P10635 whole entry, looked up): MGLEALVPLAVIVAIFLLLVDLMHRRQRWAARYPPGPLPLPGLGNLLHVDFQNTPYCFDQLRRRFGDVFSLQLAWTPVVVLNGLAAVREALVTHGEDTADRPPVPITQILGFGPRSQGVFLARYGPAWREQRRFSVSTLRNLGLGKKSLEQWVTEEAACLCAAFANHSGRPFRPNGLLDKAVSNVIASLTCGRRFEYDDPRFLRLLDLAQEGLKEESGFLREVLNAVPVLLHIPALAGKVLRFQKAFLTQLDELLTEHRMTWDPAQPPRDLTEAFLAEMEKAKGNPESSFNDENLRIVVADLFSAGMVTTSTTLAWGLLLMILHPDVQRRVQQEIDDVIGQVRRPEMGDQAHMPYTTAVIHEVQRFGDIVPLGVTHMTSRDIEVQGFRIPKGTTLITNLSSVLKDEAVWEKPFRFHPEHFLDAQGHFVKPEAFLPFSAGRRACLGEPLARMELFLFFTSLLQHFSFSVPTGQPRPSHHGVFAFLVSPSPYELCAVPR
# Nuclear receptor subfamily 1 group I member 2 (Homo sapiens), sequence (O75469 whole entry, looked up): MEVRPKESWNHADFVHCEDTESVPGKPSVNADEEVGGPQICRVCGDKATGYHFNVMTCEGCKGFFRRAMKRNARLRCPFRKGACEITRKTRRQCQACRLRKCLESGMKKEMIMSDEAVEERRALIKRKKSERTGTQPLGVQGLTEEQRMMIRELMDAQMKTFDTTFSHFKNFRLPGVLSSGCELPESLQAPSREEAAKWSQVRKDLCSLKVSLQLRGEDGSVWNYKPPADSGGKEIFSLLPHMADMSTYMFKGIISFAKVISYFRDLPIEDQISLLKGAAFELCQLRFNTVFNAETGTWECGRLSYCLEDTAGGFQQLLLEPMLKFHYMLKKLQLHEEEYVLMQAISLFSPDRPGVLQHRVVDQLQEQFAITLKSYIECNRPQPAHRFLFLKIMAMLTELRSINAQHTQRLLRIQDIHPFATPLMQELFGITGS
# Nuclear receptor subfamily 1 group I member 2 (Rattus norvegicus), sequence (Q9R1A7 whole entry, looked up): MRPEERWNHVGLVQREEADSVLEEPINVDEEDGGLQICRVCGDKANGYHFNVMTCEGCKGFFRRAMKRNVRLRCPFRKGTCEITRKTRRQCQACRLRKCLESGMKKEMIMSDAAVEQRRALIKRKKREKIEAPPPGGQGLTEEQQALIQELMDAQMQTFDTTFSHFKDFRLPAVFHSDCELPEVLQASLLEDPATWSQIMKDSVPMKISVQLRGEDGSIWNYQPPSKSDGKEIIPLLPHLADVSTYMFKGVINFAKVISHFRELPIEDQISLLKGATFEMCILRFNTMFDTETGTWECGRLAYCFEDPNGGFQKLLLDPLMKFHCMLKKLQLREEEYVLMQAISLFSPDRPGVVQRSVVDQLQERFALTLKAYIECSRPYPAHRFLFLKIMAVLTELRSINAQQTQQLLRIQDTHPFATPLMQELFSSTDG
smiles,measurement,setting,value
Cc1onc(-c2ccccc2Cl)c1C(=O)N[C@@H]1C(=O)N2[C@@H]1SC(C)(C)[C@@H]2C(=O)O,Potency,[1],inactive
same,Potency,[2],inactive
same,Potency,[3],inactive
same,Potency,[4],inactive
CC1=C(/C=C/C(C)=C/C=C/C(C)=C/C=O)C(C)(C)CCC1,Potency,[5],60.8 µM (active)
same,Potency,[2],21.6 µM (active)
same,Potency,[4],60.8 µM (active)
same,Potency,[6],15.3 µM (active)
same,Potency,[7],63 µM (active)
O=C1C=CC(=O)N1,Potency,[1],inactive
same,Potency,[2],5.59 µM (active)
same,Potency,[3],inactive
same,Potency,[6],inactive
same,Potency,[7],inactive
O=c1c(-c2ccccc2)c1-c1ccccc1,Potency,[5],26.6 µM (active)
same,Potency,[2],16.8 µM (active)
same,Potency,[6],11.9 µM (active)
same,max activation,[8],-15.6% (inactive)
same,Potency,[9],inactive
same,Potency,[10],inactive
NC(=O)N1C(=O)C(C(=O)c2cc(Cl)cs2)c2cc(F)c(Cl)cc21 (configuration not stated),Potency,[5],54.5 µM (active)
same,Potency,[3],inactive
same,Potency,[4],54.5 µM (active)
CCN(C(=O)c1cc(C)cc(OC[C@H](C)Nc2ccncc2)c1)C(C)C,Potency,[1],inactive
same,Potency,[2],inactive
same,Potency,[3],inactive
same,Potency,[4],inactive
same,Potency,[6],17 µM (active)
same,Potency,[7],22.2 µM (active)
CCCCCCCCCCCCCCCC[N+](C)(C)CCN(Cc1ccc(OC)cc1)c1ncccn1,Potency,[5],29.8 µM (active)
same,Potency,[2],26.6 µM (active)
same,Potency,[6],inactive
same,max activation,[8],-2.3% (inactive)
same,Potency,[9],inactive
same,Potency,[10],inactive
same,Potency,[7],15.5 µM (active)
Cc1cc(O)c(C(C)(C)C)cc1C(C)(C)C,Potency,[1],61.1 µM (active)
same,Potency,[2],61.1 µM (active)
CCc1oc2ccccc2c1C(=O)c1cc(Br)c(O)c(Br)c1,Potency,[1],inactive
same,Potency,[2],inactive
same,Potency,[3],inactive
same,Potency,[4],inactive
same,max activation,[8],-3.61% (inactive)
same,Potency,[7],inactive
C[C@H]1[C@H]2CC[C@H]3[C@@H]4CC=C5C[C@@H](N(C)C)CC[C@]5(C)[C@H]4CC[C@]23CN1C,Potency,[1],inactive
same,Potency,[2],inactive
same,Potency,[3],inactive
same,Potency,[4],inactive
same,max activation,[8],-5.76% (inactive)
Cc1oc(-c2ccccc2)nc1CCC(=O)c1ccc(CC2SC(=O)NC2=O)cc1 (configuration not stated),Potency,[1],inactive
same,Potency,[2],21.1 µM (active)
same,Potency,[3],inactive
same,Potency,[6],inactive
same,Potency,[7],inactive
CCCCCCCCCCCC(=O)NCCCN(C)C,Potency,[5],38.6 µM (active)
same,Potency,[6],24.3 µM (active)
same,Potency,[7],12.6 µM (active)
CC1=C(C(=O)OC(C)C)C(c2cccc([N+](=O)[O-])c2)C(C(=O)OC2CN(C(c3ccccc3)c3ccccc3)C2)=C(N)N1 (configuration not stated),Potency,[5],16.8 µM (active)
same,Potency,[2],21.1 µM (active)
same,Potency,[4],33.5 µM (active)
same,Potency,[6],9.44 µM (active)
same,max activation,[8],-6.42% (inactive)
same,Potency,[9],inactive
same,Potency,[10],7.08 µM (active)
CCCCCCCCOc1ccccc1C(=O)Nc1ccc(C(=O)OCC[N+](C)(CC)CC)cc1,Potency,[5],inactive
same,Potency,[3],inactive
same,Potency,[6],inactive
same,max activation,[8],0.409% (inactive)
same,Potency,[9],inactive
same,Potency,[10],inactive
same,Potency,[7],38.9 µM (active)
CCc1cc(SCc2sc(-c3ccc(C(F)(F)F)cc3)nc2CN2CCN(c3ccc(OC)cc3)CC2)ccc1OCC(=O)O,Potency,[5],54.5 µM (active)
same,Potency,[2],24.3 µM (active)
same,Potency,[4],24.3 µM (active)
same,Potency,[6],48.6 µM (active)
same,Potency,[7],inactive
CC(C)(C)CC(C)(C)c1ccc(OCCOCC[N+](C)(C)Cc2ccccc2)cc1,Potency,[1],inactive
same,Potency,[2],61.1 µM (active)
same,Potency,[3],inactive
same,Potency,[4],61.1 µM (active)
O=c1[nH]sc2cc(Cl)ccc12,Potency,[1],inactive
same,Potency,[2],26.6 µM (active)
same,Potency,[3],inactive
same,Potency,[4],inactive
same,Potency,[6],inactive
same,Potency,[7],inactive
CCCN(CCC)C(=O)C(CCC(=O)OCCCN1CCN(CCOC(=O)Cc2c(C)n(C(=O)c3ccc(Cl)cc3)c3ccc(OC)cc23)CC1)NC(=O)c1ccccc1 (configuration not stated),Potency,[5],18.8 µM (active)
same,Potency,[3],inactive
same,Potency,[4],26.6 µM (active)
same,Potency,[6],10.6 µM (active)
same,Potency,[7],27.5 µM (active)
CCC1OCC(COc2ccc(Oc3ccccc3)cc2)O1 (configuration not stated),Potency,[1],inactive
same,Potency,[2],inactive
same,Potency,[3],inactive
same,Potency,[4],inactive
same,Potency,[6],34.4 µM (active)
same,Potency,[7],inactive
NC(=NCCCCCCN=C(N)/N=C(\N)Nc1ccc(Cl)cc1)/N=C(\N)Nc1ccc(Cl)cc1,Potency,[1],inactive
same,Potency,[2],24.2 µM (active) [middle of 5 runs]
same,Potency,[3],inactive
same,Potency,[6],2.41 µM (active) and inactive
Oc1c(Cl)cc(Cl)c2cccnc12,Potency,[1],inactive
same,Potency,[2],11.9 µM (active)
same,Potency,[3],inactive
same,Potency,[4],inactive
same,Potency,[6],26.6 µM (active)
same,max activation,[8],4.53% (inactive)
same,Potency,[10],28.2 µM (active)
O=[N+]([O-])c1cc([N+](=O)[O-])c2ccc(S(=O)(=O)O)cc2c1O,Potency,[5],27.1 µM (active)
same,Potency,[2],21.6 µM (active)
same,Potency,[4],24.2 µM (active)
CCCCCCCCCOC(=O)c1ccc(O)cc1,Potency,[1],53.7 µM (active)
same,Potency,[2],53.7 µM (active)
same,Potency,[3],inactive
same,Potency,[4],60.3 µM (active)
same,Potency,[6],inactive
Cn1cc(C(=O)[C@@H]2CCc3nc[nH]c3C2)c2ccccc21,Potency,[1],inactive
same,Potency,[2],inactive
same,Potency,[3],inactive
same,Potency,[4],inactive
same,Potency,[6],inactive
same,max activation,[8],-0.66% (inactive)
same,Potency,[9],inactive
same,Potency,[10],inactive
same,Potency,[7],17.4 µM (active)
CCOc1nc2cccc(C(=O)OC(C)OC(=O)OC3CCCCC3)c2n1Cc1ccc(-c2ccccc2-c2nn[nH]n2)cc1 (configuration not stated),Potency,[2],34.3 µM (active)
same,Potency,[3],43.2 µM (active)
same,Potency,[6],24.3 µM (active)
O=C(OC[C@H]1O[C@@H](OC(=O)c2cc(O)c(O)c(OC(=O)c3cc(O)c(O)c(O)c3)c2)[C@H](OC(=O)c2cc(O)c(O)c(OC(=O)c3cc(O)c(O)c(O)c3)c2)[C@@H](OC(=O)c2cc(O)c(O)c(OC(=O)c3cc(O)c(O)c(O)c3)c2)[C@@H]1OC(=O)c1cc(O)c(O)c(OC(=O)c2cc(O)c(O)c(O)c2)c1)c1cc(O)c(O)c(OC(=O)c2cc(O)c(O)c(O)c2)c1,caspase activation,[1],-2.85% [at 19 µM] (inactive)
same,caspase-3/7 activation,[3],0.641% [at 19 µM] (inactive)
same,Potency,[4],18.5 µM (active)
same,activation,[6],-5.98% [at 19 µM] (inactive)
same,max activation,[8],-10.1% (inactive)
same,Potency,[9],inactive
same,Potency,[10],10 µM (active)
same,"activity change, negative = inhibition",[7],-17.1% [at 23.6 µM] (inactive)
NNc1nc(-c2ccc(N)cc2)cs1,Potency,[1],inactive
same,Potency,[2],48.6 µM (active)
same,Potency,[3],inactive
same,Potency,[7],71 µM (active)
CCCCN(CCCC)c1ccc(C(=O)c2ccccc2C(=O)O)c(O)c1,Potency,[6],61.7 µM (active)
same,Potency,[7],inactive
